Several values for one entry are separate records, joined by “and”; a condition that tells them apart may be missing. Equal entries are not always repeated. Records with an inconclusive call do not appear. More than one record can exist for a structure, and the calls need not agree. Activity calls are given as the source filed them. Unless noted, the call rests on the fitted dose curve; in most records, active means well fitted curve in either direction with a large enough effect (not every such curve was filed as active); inconclusive means small, poorly fitted or top-dose-only effect, or another doubt; inactive means flat fitted curve, though single readings scatter.
Experiments:
[1] = AP1 Signaling Pathway (AID 357); conditions: ME-180 AP-1-bla reporter, EGF-induced, beta-lactamase ratio, 5 h; series mostly up to 17.2 µM;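 further: ME-180 reporter cells stimulated with EGF at its EC50 level; on the % scale 0 is the no-effect control and ±100 the full control effect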
Summary of the method: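 Modulation of EGF-driven AP-1 transcription was assessed with a beta-lactamase reporter in ME-180 cells. Compound and EC50 EGF were co-incubated 5 hours at 37 °C before 2.5-hour CCF4 loading at room temperature and dual-emission reading.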

[2] = target: Cytochrome P450 1A2 (Homo sapiens) (UniProt P05177); experiment: p450-cyp1a2 (AID 410; calls by dose curve; further: potency means the concentration at half of the fitted maximal effect;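 on activity change, negative = inhibition: -100% = full effect of reference inhibitor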); conditions: recombinant CYP1A2, luciferin-ME demethylation, luminescence; series mostly up to 25.6 µM
Cytochrome P450 1A2 (Homo sapiens), sequence (P05177 whole entry, looked up): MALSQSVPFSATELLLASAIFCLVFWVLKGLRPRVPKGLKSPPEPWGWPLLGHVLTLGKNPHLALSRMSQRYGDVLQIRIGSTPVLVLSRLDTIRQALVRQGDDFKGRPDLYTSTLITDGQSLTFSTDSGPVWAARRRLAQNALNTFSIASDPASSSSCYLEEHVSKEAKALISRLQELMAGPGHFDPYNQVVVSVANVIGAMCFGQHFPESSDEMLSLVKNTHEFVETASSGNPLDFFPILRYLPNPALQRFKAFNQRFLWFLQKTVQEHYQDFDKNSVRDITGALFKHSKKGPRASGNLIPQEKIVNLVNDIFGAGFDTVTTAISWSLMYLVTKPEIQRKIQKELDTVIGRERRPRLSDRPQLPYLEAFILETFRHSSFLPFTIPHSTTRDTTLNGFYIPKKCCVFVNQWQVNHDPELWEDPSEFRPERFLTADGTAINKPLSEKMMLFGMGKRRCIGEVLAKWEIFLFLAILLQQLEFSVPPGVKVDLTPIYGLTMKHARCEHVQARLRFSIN
Summary of the method: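 20nM CYP1A2 with 100uM Luciferin-ME (at Km) in 100mM KPO4; compound preincubated 10 min, NADPH regeneration added, 60 min at room temperature. Luciferin quantified by luminescence after detection reagent; normalized to 57 uM furafylline.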

[3] = NFAT Signaling Pathway (AID 444); conditions: Jurkat NFAT-bla M1, carbachol, beta-lactamase ratio, 5 h;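 further: carbachol stimulus at about its EC50 of 1 µM final; on the % scale 0 is the no-effect control and ±100 the full control effect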
Summary of the method: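 Jurkat cells carrying an NFAT-driven β-lactamase reporter and co-transfected muscarinic M1 receptor were treated with compound plus carbachol (1 uM final, an EC50 level) for 5 h at 37 °C. CCF4 loading followed for 1 h at RT; 460/530 nm ratio gave %activity.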

[4] = Stat Signaling Pathway (AID 446); conditions: ME-180 SIE beta-lactamase reporter, IL-6 stimulated, 5 h; series mostly up to 17.2 µM;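 further: ME-180 cervical cancer cells given 40 pM IL-6 alongside compound; SIE-controlled beta-lactamase reporter measured as 460/530 nm FRET emission ratio; on the % scale 0 is the no-effect control and ±100 the full control effect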
Summary of the method: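 ME-180 SIE-bla cells; overnight plating; cpd + IL-6 40 pM, 5 h, 37 C; LiveBLAzer 2.5 h RT; 460/530 nm emission ratio. Normalized to 300 pM IL-6 and 125 nM JAK inhibitor controls.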

[5] = target: Glucocorticoid receptor (Homo sapiens) (UniProt P04150); experiment: GR-GFP Redistribution (AID 450;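 active means compounds whose dose series gives a full or clear partial fitted curve of increased nuclear translocation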; further: potency means the concentration at half of the fitted maximal effect); conditions: U2OS GR-GFP nuclear translocation, laser cytometry, 2 h
Glucocorticoid receptor (Homo sapiens), sequence (P04150 whole entry, looked up, the tested form may be a part): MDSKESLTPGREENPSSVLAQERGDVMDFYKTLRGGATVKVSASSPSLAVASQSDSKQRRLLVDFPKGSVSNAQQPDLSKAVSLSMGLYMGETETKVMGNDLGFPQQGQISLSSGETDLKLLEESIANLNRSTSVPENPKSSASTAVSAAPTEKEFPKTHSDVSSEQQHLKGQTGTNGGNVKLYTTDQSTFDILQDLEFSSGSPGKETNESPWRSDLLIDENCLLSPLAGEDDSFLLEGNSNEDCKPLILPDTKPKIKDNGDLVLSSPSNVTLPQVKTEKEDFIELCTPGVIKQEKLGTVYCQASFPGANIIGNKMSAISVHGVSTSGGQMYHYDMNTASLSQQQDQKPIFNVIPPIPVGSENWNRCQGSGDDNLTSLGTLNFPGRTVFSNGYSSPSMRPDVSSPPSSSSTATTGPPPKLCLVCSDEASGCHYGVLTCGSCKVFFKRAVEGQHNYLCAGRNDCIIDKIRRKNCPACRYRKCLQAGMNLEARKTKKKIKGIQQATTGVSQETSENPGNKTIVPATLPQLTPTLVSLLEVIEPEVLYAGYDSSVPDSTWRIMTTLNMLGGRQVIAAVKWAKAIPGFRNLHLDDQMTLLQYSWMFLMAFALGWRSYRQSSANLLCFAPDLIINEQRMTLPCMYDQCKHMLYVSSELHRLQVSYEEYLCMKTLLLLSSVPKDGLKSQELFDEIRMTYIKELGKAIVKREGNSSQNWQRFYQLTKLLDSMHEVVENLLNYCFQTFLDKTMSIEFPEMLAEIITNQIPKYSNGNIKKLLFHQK

[6] = target: Glucocorticoid receptor (Homo sapiens) (UniProt P04150); experiment: GR-EFC Redistribution (AID 451; calls by dose curve; further: potency means the concentration at half of the fitted maximal effect); conditions: CHO-K1 GR-EFC translocation, beta-gal luminescence, 2 h
Summary of the method: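 CHO-K1 cells stably expressing nuclear-localized β-gal enzyme acceptor and GR fused C-terminally to the enzyme donor fragment; ligand-driven nuclear translocation restores β-gal by complementation. Compounds titrated up to 46 uM final, 2 h at 37 °C; luminescence read.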

[7] = target: Mitogen-activated protein kinase 10 (Mus musculus) (UniProt Q61831); experiment: JNK3 AlphaScreen Assay (AID 530); conditions: JNK3 lysate, c-Jun phosphorylation; series mostly up to 57.1 µM;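 further: kinase came from lysate of stimulated human HepG2 cells; signal reports phosphorylation of biotinylated GST-cJun 1-79 at Ser73 with 10 µM ATP; on the % scale 0 is the no-effect control and ±100 the full control effect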
Summary of the method: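 Inhibitors reduce antibody binding to phosphorylated biotin-cJun, lowering AlphaScreen luminescence. Lysates from HepG2 cells pre-activated by IL-1beta plus TNF-alpha supplied JNK3; compounds were titrated.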

[8] = qHTS Assay for Lipid Storage Modulators (AID 1519; calls by dose curve); conditions: Drosophila S3 cells, BODIPY lipid droplet/cell ratio, laser cytometry, cells loaded with oleic acid
Summary of the method: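 Cells seeded at 5,000 per well were treated with compounds over a concentration series and loaded with oleic acid (400 uM, as added). Lipid droplet fluorescence (488 nm excitation, 500-530 nm channel) was read by laser-scanning cytometry and normalized to 20 uM Triacsin C.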

[9] = target: Ubiquitin carboxyl-terminal hydrolase 1 (Homo sapiens) (UniProt O94782); experiment: Inhibitors of USP1/UAF1: Pilot qHTS (AID 504865; active means well fitted curve in the direction sought with a large enough effect; an effect the other way counts as inactive or inconclusive;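 further: rhodamine fluorescence freed from ubiquitin-rhodamine substrate followed over time; top concentration of the series differs between compounds; on the % scale 0 is the no-effect control and ±100 the full control effect; nearly all actives have a fitted effect of over 35% in size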); conditions: purified USP1/UAF1, Ub-rhodamine cleavage fluorescence; series mostly up to 114 µM
Ubiquitin carboxyl-terminal hydrolase 1 (Homo sapiens), sequence (O94782 whole entry, looked up): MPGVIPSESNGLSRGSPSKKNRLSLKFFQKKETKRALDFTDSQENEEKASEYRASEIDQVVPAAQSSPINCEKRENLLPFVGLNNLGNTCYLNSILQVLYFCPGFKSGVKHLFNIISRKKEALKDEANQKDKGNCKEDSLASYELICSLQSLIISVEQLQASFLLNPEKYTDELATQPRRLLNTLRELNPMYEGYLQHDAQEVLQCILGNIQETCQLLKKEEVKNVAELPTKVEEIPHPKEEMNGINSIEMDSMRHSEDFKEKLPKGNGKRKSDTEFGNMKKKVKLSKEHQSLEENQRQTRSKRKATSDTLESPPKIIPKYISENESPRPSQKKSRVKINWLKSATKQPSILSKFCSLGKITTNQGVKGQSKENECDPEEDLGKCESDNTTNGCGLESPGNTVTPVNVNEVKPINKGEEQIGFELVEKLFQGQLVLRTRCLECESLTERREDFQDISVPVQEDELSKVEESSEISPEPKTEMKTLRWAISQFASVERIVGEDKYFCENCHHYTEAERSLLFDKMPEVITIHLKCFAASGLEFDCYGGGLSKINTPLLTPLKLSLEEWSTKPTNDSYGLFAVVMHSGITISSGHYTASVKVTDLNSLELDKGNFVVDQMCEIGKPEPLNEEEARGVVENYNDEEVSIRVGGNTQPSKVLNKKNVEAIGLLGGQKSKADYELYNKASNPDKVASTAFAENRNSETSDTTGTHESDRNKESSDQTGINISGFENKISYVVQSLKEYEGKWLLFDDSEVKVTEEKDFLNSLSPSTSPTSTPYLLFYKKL
Summary of the method: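 Enzyme-free wells gave the negative control, while test wells held 1nM USP1/UAF1 preincubated with compound for 15 min at room temperature. Ub-Rho at 150nM final started the reaction, and fluorescence at 480/540 nm was recorded kinetically.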

[10] = target: Lysosomal acid glucosylceramidase (Homo sapiens) (UniProt P04062); experiment: Glucocerebrosidase-p2 (AID 348; in the data active means potency below about 10 µM; further: potency means the concentration at half of the fitted maximal effect); conditions: purified GBA, blue fluorogenic substrate, 40 min
Lysosomal acid glucosylceramidase (Homo sapiens), sequence (P04062 whole entry, looked up): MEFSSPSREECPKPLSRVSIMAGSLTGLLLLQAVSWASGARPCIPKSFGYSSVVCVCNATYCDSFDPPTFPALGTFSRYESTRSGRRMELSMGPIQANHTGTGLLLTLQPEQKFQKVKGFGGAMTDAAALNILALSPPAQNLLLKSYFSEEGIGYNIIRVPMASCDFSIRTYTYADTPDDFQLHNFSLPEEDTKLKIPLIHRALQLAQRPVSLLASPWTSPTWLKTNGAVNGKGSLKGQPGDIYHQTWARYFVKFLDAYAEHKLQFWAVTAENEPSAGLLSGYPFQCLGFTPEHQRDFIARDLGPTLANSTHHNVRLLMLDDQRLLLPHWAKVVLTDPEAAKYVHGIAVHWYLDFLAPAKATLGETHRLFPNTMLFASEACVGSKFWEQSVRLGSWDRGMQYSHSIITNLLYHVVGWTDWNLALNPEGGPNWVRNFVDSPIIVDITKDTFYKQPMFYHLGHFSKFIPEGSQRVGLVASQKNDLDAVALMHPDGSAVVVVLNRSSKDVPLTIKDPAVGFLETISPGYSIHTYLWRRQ
Summary of the method: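 Compounds titrated from 0.6 nM upwards against 0.2 nM enzyme in pH 5.9 citric acid/KH2PO4, taurocholate, tween-20; blue fluorogenic substrate 80 uM, 40 min room temperature, stopped and read Ex 365/Em 440 for AC50.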

[11] = target: 3',5'-cyclic-AMP phosphodiesterase 4B (Homo sapiens) (UniProt Q07343); experiment: qHTS Assay for Inhibitors of PDE-IV (AID 607; active means well fitted activation curve with a large enough effect in the main read-out, with a control signal flat, not every such curve was filed as active; further: % of control where 0% means no effect); conditions: HEK293 ACTOne CNG channel cells, membrane potential fluorescence; series mostly up to 22.9 µM
3',5'-cyclic-AMP phosphodiesterase 4B (Homo sapiens), sequence (Q07343 whole entry, looked up): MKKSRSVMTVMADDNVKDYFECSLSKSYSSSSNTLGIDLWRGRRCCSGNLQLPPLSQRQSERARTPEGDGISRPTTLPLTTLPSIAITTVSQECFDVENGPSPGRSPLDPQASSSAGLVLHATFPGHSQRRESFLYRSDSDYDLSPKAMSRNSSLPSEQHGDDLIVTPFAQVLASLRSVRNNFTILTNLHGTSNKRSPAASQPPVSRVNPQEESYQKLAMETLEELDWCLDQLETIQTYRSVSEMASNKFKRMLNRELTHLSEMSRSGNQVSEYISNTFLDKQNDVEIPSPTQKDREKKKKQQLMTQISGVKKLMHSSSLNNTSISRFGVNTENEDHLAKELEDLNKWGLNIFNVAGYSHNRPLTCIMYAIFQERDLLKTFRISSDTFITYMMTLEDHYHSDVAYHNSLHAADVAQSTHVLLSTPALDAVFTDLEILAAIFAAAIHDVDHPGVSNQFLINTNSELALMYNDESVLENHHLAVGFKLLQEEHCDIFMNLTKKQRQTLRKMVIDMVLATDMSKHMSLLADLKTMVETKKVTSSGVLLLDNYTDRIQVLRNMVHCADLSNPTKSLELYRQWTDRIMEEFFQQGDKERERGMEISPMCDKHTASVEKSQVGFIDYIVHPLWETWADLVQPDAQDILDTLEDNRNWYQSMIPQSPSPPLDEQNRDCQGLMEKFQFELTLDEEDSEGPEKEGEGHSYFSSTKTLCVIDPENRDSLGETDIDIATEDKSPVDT
Summary of the method: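 ACTOne HEK293 cells carry a modified cAMP-gated CNG channel and express endogenous PDE4; plated 1000 cells/well, compounds up to 22.9 uM final. Membrane-potential dye fluorescence (ex 535/em 590) was read; parental cells received 10 uM forskolin + 100 uM RO 20-1724.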

[12] = target: Cytochrome P450 2D6 (Homo sapiens) (UniProt P10635); experiment: qHTS Assay for Inhibitors and Substrates of Cytochrome P450 2D6 (AID 891; active means well fitted curve in the direction sought with a large enough effect; an effect the other way counts as inactive or inconclusive;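 further: luciferin methyl ether substrate demethylated by CYP2D6 with NADPH regeneration; on the % scale 0 is the no-effect control and ±100 the full control effect; nearly all actives have a fitted effect of over 60% in size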); conditions: recombinant CYP2D6, luciferin-ME EGE luminescence; series mostly up to 57.1 µM
Cytochrome P450 2D6 (Homo sapiens), sequence (P10635 whole entry, looked up): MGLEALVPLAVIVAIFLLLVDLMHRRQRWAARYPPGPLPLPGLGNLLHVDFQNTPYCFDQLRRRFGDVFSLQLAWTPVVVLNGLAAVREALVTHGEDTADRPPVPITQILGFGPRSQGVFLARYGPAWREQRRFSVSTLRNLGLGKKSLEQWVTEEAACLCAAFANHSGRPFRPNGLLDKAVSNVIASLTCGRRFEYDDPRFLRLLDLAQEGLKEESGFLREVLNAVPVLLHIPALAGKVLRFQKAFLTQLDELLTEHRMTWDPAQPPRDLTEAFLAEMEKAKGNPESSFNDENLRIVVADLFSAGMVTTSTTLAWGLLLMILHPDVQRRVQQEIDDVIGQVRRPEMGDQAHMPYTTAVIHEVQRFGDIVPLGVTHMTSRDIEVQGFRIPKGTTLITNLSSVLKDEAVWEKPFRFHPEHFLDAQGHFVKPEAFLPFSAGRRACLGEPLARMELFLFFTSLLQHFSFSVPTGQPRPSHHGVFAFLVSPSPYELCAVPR
Summary of the method: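 Human CYP2D6 (5 nM) with 30 uM Luciferin-ME EGE (at Km) in 100 mM KPO4, compound preincubated 10 min, then NADPH regeneration system for 60 min at room temperature. Luciferin read by luminescence; normalized to 1.43 uM quinidine.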

[13] = measured here: cell count channel max response
[14] = measured here: lipid channel max response

SMILES	outcome [1]	Potency [2]	activity change, negative = inhibition ([3]; at 17.2 µM (top of the series))	outcome [4]	Potency [5]	Potency [6]	outcome [7]	activity change, negative = inhibition ([8]; at 25.7 µM (top of the series))	max response [8, 13]	max response [8, 14]	Potency [9]	Potency [10]	activity change, negative = inhibition ([3]; at 7.69 µM (top of the series))	Potency [11]	activity change, negative = inhibition ([8]; at 57.5 µM (top of the series))	activity change, negative = inhibition ([3]; at 38 µM (top of the series))	Potency [12]
CN1C(=O)CCS(=O)(=O)[C@@H]1c1ccc(Cl)cc1	inactive	inactive	1.85% (inactive)	inactive	> 20.6 µM (inactive)	> 20.6 µM (inactive)	inactive	-0.668% (inactive)	-4.45%	-4.68%	inactive	–	–	–	–	–	–
N#Cc1ccc(CN2CC[C@@]3(CCCNC3)C2)cc1	inactive	–	–	inactive	–	> 46 µM (inactive)	inactive	–	16.6%	21.9%	–	> 11.4 µM (inactive)	-7.45% (inactive)	inactive	2.19% (inactive)	–	–
CN1CCC2(CC1)CCN(C(=O)c1ccco1)CC2	inactive	–	–	inactive	–	> 46 µM (inactive)	inactive	–	21.1%	24.5%	–	> 11.4 µM (inactive)	-4.13% (inactive)	inactive	1.82% (inactive)	–	–
O=C(c1csnn1)N1CCC[C@@]2(CCN(Cc3ccncc3)C2)C1	inactive	–	–	inactive	–	> 46 µM (inactive)	inactive	–	21.7%	28.5%	–	> 11.4 µM (inactive)	-2.7% (inactive)	inactive	4.95% (inactive)	–	–
Clc1ccc(CS[C@@H](Cn2ccnc2)c2ccc(Cl)cc2Cl)cc1	inactive	–	–	–	–	–	–	-2.77% (inactive)	-14.6%	-18.3%	–	–	–	–	–	–	–
COc1ccc2c(c1OC)C(=O)O[C@H]2[C@H]1c2cc3c(cc2CCN1C)OCO3	inactive	25.1 µM (active) and inactive and 31.6 µM (active)	-1.79% (inactive)	inactive	–	–	inactive	3% (inactive)	-6.69%	-2.42%	inactive	–	–	inactive	–	9.14% (inactive)	inactive
O=C(Oc1ccccc1)N1CCC2(CCCN(C(c3ccccc3)c3ccccc3)C2)CC1	–	inactive	–	–	–	> 46 µM (inactive)	–	–	7.72%	16.7%	–	> 11.4 µM (inactive)	–	inactive	6.26% (inactive)	–	–
CC(C)NC(=O)N1CCC2(CCNCC2)CC1	inactive	–	–	inactive	–	–	inactive	–	1.41%	7.12%	–	> 11.4 µM (inactive)	–	inactive	4% (inactive)	–	–
